esBAF inh: inhibitors of esBAF chromatin remodeling in mouse ES cells | AID 602393 | Bmi1-luciferase knock-in reporter, 24 h; 100% = twice the neutral-well signal | reporter increase, % at 12.5 µM | actives 2% (n = 350,000); in the data active = activation above about 40%;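 note: a rise in the Bmi1 reporter signal indicates esBAF inhibition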
Wnt act: activates Wnt/beta-catenin signaling in a reporter cell assay; actives 1.2% (n = 300,000); activator, plate reader; activation, % at 9.35 µM; in the data active = activation above about 30%, passing the limit was not always enough
MLL AF4-AF9 inh: MLL-AF4/AF9 protein interaction inhibition. actives 0.47% (n = 350,000). AlphaScreen, biotin-AF4 peptide binding to FLAG-AF9. P42568. inhibition, % at 10 µM;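 active = every replicate reaching a set inhibition limit, whatever the replicate mean, cut at about 25% in these data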
MITF act: MITF TRPM1 promoter activation in melanoma cells. SK-MEL-5 TRPM1-promoter luciferase, 24 h; % of positive control, neutral wells = 0. activation, % at 12.5 µM. actives 0.75% (n = 300,000);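 active = mean activation of at least 80% with every replicate also reaching 80%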
FGF22 binding: FGF22 (human) thermal shift binding; Q9HCT0; recombinant FGF22 thermal shift, SYPRO orange fluorescence; percent of sucrose octasulfate shift, DMSO zero; activity (Tm shift, normalised), % at 9.99 µM; actives 1.5% (n = 340,000); AID 651658;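 active = mean Tm shift, scaled 0 neutral to 100 positive control, at about 1.3% or above, every replicate too, limit read from the data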
Target sequence (Q9HCT0 whole entry, looked up): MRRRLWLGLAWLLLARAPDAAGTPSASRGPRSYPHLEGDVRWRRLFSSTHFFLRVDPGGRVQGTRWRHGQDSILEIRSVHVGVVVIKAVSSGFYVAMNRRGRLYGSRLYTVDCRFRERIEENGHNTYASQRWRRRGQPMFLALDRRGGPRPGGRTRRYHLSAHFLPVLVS
SMARCA2 act: SMARCA2 function activation, primary screen | AID 652017 | MG213 cells, MMTV-luciferase reporter, dexamethasone, overnight | actives 1% (n = 370,000) | activation, % at 9.1 µM; in the data active = activation above about 7.8%
A number is an active result; n = inactive; u = inconclusive; x = not tested or not shown. In the library only some 4.3% were active in any assay of this set; here they are far more common.

SMILES | esBAF inh | Wnt act | MLL AF4-AF9 inh | MITF act | FGF22 binding | SMARCA2 act
CCS(=O)(=O)N1CCCCN2[C@@H](CO)[C@@H](c3ccc(-c4ccccc4C)cc3)[C@@H]2C1 | x | x | n | x | n | x
Fc1cccc(/C=N/Nc2nccnc2Cl)c1 | n | n | n | n | n | n
CCCNC(=O)N1CCC2(CC1)CN(C(=O)c1ccncc1)[C@H](CO)c1[nH]c3cc(OC)ccc3c12 | x | x | n | x | n | x
CN(C)CC(=O)N[C@@H]1CC[C@@H](CC(=O)NCc2ccccc2F)O[C@H]1CO | n | x | n | x | n | x
Cc1cc(CSc2ccccc2)ccc1NC(=O)c1ccc(C)c([N+](=O)[O-])c1 | x | n | n | n | 43 | n
COc1nc(-c2ccccc2)ccc1-c1noc(COc2ccccc2)n1 | x | n | x | n | x | n
N#Cc1c(NC(=O)c2cnn3cccnc23)sc2c1CCCC2 | 42.0 | n | n | n | n | n
CCN1CCN(c2ccc(N=Cc3ccccc3O)cc2)CC1 | x | n | 57 | n | n | n
COc1ccc2oc(C(=O)Nc3nccs3)c(C)c2c1 | n | 50 | n | n | n | n
NS(=O)(=O)c1cc(C(=O)Nc2ccc3c(c2)CCC3)ccc1Cl | 77.0 | n | n | 113.4 | n | n
FC(F)(F)c1cc(Cl)c2nnc(-c3cccnc3)n2c1 | x | n | n | n | n | n
C[C@@H](NC(=O)C[C@@H]1C=C[C@@H](NS(=O)(=O)c2cccc(F)c2)[C@H](CO)O1)c1ccccc1 | n | x | n | x | n | x
COCC(=O)NC[C@H]1N[C@H](CO)[C@@H]1c1ccc(-c2ccccc2F)cc1 | n | x | n | x | n | x
O=C(C[C@H]1CC[C@H]2[C@@H](COC[C@@H](O)CN2C(=O)c2ccccc2F)O1)N1CCOCC1 | n | x | n | x | n | x
O=C(NC1CCCC1)[C@@H]1[C@@H](CO)[C@@H]2Cn3c(ccc(-c4ccccc4F)c3=O)[C@H]1N2C(=O)CC1CC1 | n | x | n | x | n | x
COc1ccc2cc(-c3cccnc3)ncc2c1 | n | u | n | 97.1 | n | n
Cc1ccc([C@H]2C[C@@H](O)[C@H](n3cc(C4CC4)nn3)CN2CC2CCCCC2)cc1 | n | n | n | x | n | 7.8
COc1cc(OC)cc(C(=O)O/N=C(\N)c2ccccn2)c1 | x | 52 | n | x | n | n
C[C@@H]1CCCCO[C@@H](CN(C)Cc2ccncc2)[C@H](C)CN([C@@H](C)CO)C(=O)c2cc(NC(=O)NC3CCCCC3)ccc2O1 | n | x | n | x | n | x
Nc1cc(C(=O)c2ccccc2)ccc1N1CCOCC1 | 52 | u | x | x | x | n
Cc1cccc(NC(=O)c2c(O)c3ccccc3[nH]c2=O)c1 | 49 | 41 | n | 106 | n | n
COc1ccc(-c2csc(Nc3ccc(S(=O)(=O)Nc4cc(C)on4)cc3)n2)cc1C | x | n | n | n | 44 | n
COCC(=O)N1CC2(C1)[C@H](c1ccccc1)[C@H](CO)N2C(=O)c1ccncc1 | x | x | n | x | n | x
CC(C)NC(=O)N(C)C[C@@H]1Oc2ncc(C#CCc3ccccc3)cc2C(=O)N([C@H](C)CO)C[C@H]1C | n | x | n | x | n | x
CO[C@@H]1CN(C)C(=O)c2ccc(NC(=O)c3cccc(F)c3)cc2OC[C@H](C)N(C(C)=O)C[C@@H]1C | n | x | n | x | n | x
SMILES | esBAF inh | Wnt act | MLL AF4-AF9 inh | MITF act | FGF22 binding | SMARCA2 act
O=C(Nc1ccccc1)C1=C[C@@H](c2ccc(C(F)(F)F)cc2)C[C@@H](OCCCCO)O1 | 50 | n | n | n | n | n
Oc1c(Cl)cc(Cl)cc1CNc1ccc(Br)cn1 | x | n | x | n | x | n
O=C(NC1CCCCC1)N(c1ccccc1)c1nnc(-c2cccc([N+](=O)[O-])c2)s1 | 66 | n | n | x | n | n
COc1ccccc1Nc1ncnc2c1cnn2-c1cccc(C)c1 | u | 35 | x | x | x | n
O=C(/C=C/c1ccc(OC(F)F)cc1)Nc1cccc(S(=O)(=O)NC2=NCCCCC2)c1 | 53.6 | n | n | n | n | n
Cc1cccc(C)c1NC(=O)c1c(O)c2ccccc2[nH]c1=O | n | n | n | n | n | n
COc1ccc(S(=O)(=O)Nc2cccc3c2O[C@H](CN(C)Cc2ccccc2)[C@H](C)CN([C@H](C)CO)C3=O)cc1 | n | x | n | x | n | x
Fc1ccc(Nc2nc3ccccc3s2)cc1 | 46 | n | n | n | n | n
C#CCn1cccc(C(=O)Nc2ccc(OC)cc2)c1=O | 52.7 | n | n | n | n | n
CCOc1ccc(-n2c(SCC(=O)Nc3ccc4c(c3)c3ccccc3n4CC)nnc2-c2cccnc2)cc1 | x | x | x | x | x | n
CCC(=O)N1CC2(C1)[C@H](c1ccc(-c3ccc(F)cc3)cc1)[C@@H](CO)N2C(C)=O | x | x | n | x | n | x
CCc1ccc(NC(=O)CSc2nc3ccccc3c(=O)n2CCCC(=O)NCCCN2CCOCC2)cc1 | n | n | n | n | 43.1 | n

Screens: PubChem BioAssay, several laboratories
